KCNQ2 enhance – KCNQ2 (rat) channel potentiation. B-score at 10 µM. O88943. CHO-K1 KCNQ2, FluxOR thallium flux fluorescence; stronger effect = higher value. 310,000 tested, 0.54% active. AID 2239;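 active = fluorescence ratio B-score at least 3 SD of library B-scores, with initial fluorescence B-score within 3 of them, cut at about 5.3 in these data; same plate scores as AID 2156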;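 also: B-score of peak minus minimum over baseline fluorescence ratio after K+ and Tl+ stimulus; positive B-score means potentiation of KCNQ2 with more thallium influx and brighter signal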
KCNQ2 inh – blocks the rat KCNQ2 potassium channel. B-score at 10 µM. CHO-K1 KCNQ2, FluxOR thallium flux, 20 min; stronger effect = lower value. O88943. 310,000 tested, 1.1% active;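 active = fluorescence ratio B-score at most minus 3 library SDs, with starting brightness B-score within 2 library SDs, cut at about -5.5 in these data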
Kir21 conf inh – confirmation of mouse Kir2.1 potassium channel inhibitors. Tl flux remaining, % of negative control (stronger effect = lower value), % at 10 µM. Kir2.1-expressing cells, FluxOR thallium flux fluorescence; stronger effect = lower value. 2,300 tested, 41% active. shares compounds with KCNQ2 enhance. AID 2032;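 active = Primary-screen hit whose thallium flux fell at least 3 control SD below untreated wells in both duplicates, with normal baseline fluorescence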;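 also: 0% = blank wells without stimulus and 100% = stimulated no-compound controls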
HEK293 ctr – counter-screen for Kir2.1 inhibitors: effect in parental HEK293 cells. shares compounds with KCNQ2 enhance. FluxOR thallium flux fluorescence; 0% = unstimulated blank wells. FluxOR signal as % of negative control (100 = no effect), % at 10 µM. 2,300 tested, 19% active. AID 2105;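 active = dye signal at least 3 control SD above or below untreated wells in both duplicates, raw fluorescence within 3, either direction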;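 also: percent is based on the flux ratio of peak minus minimum fluorescence over baseline F0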
CHO-K1 ctr – parental CHO-K1 activity in KCNQ2 potentiator counter-screen; shares compounds with KCNQ2 enhance; parental CHO-K1 cells, FluxOR thallium flux fluorescence; zero = vehicle mean+3SD, 100% = vehicle-minus-blank window; activity increase over 3SD of controls, % at 10 µM; 1,200 tested, 43% active; AID 2282;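 active = signal rise of at least 3 SD above the untreated control mean, in both duplicate wells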;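 also: counter screen of KCNQ2 potentiator hits so any rise reflects channel-independent effects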
KCNQ1 pot spec – human KCNQ1 counter-target activity of KCNQ2 potentiators; 1,200 tested, 28% active; shares compounds with KCNQ2 enhance; CHO KCNQ1 stable, FluxOR thallium flux fluorescence; beyond 3SD, as % of vehicle-control signal; activation over 3SD threshold, % at 10 µM;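 active = fluorescence ratio rise of at least 3 SD of vehicle wells above their mean, in both replicate wells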;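 also: 0% = vehicle mean plus 3 SD and 100% = vehicle minus unstimulated blank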
Target sequence (P51787 whole entry, looked up): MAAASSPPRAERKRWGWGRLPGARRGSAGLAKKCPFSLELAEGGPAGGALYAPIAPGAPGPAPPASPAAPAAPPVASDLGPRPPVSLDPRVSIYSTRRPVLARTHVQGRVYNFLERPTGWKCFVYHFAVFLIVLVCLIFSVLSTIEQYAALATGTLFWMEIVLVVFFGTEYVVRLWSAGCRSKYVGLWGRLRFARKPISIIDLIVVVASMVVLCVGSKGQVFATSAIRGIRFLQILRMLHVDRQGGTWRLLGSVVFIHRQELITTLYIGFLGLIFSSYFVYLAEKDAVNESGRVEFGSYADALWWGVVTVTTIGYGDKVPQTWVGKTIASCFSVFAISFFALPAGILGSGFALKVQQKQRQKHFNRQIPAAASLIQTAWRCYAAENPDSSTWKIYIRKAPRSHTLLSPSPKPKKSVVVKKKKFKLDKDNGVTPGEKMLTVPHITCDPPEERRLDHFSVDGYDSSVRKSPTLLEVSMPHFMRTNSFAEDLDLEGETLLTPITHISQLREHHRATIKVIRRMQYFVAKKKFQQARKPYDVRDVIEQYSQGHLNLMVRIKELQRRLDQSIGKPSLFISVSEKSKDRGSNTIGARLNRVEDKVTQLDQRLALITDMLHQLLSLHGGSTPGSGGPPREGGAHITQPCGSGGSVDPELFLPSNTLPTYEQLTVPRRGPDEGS
KCNQ2 pot confirm – confirmation of rat KCNQ2 potassium channel potentiators; shares compounds with KCNQ2 enhance; AID 2287; potentiation, less the hit threshold, % at 10 µM; 1,200 tested, 68% active; CHO-KCNQ2 cells, FluxOR thallium flux fluorescence;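 active = fluorescence ratio rising 3 SD or more over the vehicle control mean in both replicates, plus primary screen hit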;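 also: peak minus minimum thallium fluorescence divided by baseline after K/Tl stimulus; 0% = vehicle mean plus 3 SD and 100% = vehicle minus unstimulated blank difference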
Kir21 spec – selectivity of KCNQ2 potentiators: effect on mouse Kir2.1 | shares compounds with KCNQ2 enhance | HEK293 Kir2.1, FluxOR thallium flux fluorescence | activity over 3SD threshold, % at 10 µM | 1,200 tested, 2% active | AID 2345;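 active = fluorescence ratio rise of at least 3 SD above the vehicle-control mean, seen in both replicates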;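 also: 0% = vehicle mean plus 3 SD and 100% = vehicle minus no-stimulus blank window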
KCNQ2 W236L MoA – KCNQ2 potentiators acting on retigabine-insensitive rat KCNQ2 W236L mutant; shares compounds with KCNQ2 enhance; CHO KCNQ2-W236L, automated patch clamp current; current increase over 3SD of negative controls (%), stronger effect = higher value, % at 25 µM; 940 tested, 10% active; AID 2558;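 active = current increase at least 3 SD of the untreated controls above them in both duplicate recordings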
An asterisk follows results filed as active; i = inactive; nt = no result given. Rows were chosen to be rich in hits. Some 1.6% of all compounds tested hit in one or more screens of this group.

SMILES	KCNQ2 enhance	KCNQ2 inh	Kir21 conf inh	HEK293 ctr	others
CC(C)(C)c1ccc(-c2cc(C(=O)NNC(=O)Nc3ccccc3)c3ccccc3n2)cc1	nt	i	nt	nt
CCCCc1nc2cc(C(=O)NC3CCOC(C)(C)C3)ccc2o1 (stereo not drawn)	0.98	i	nt	nt
COC(=O)C(CO)Nc1ncnc2onc(-c3ccc(F)cc3)c12 (stereo not drawn)	0.63	i	nt	nt
CNCCC1Sc2ccccc2Oc2ccccc21 (stereo not drawn)	0.93	i	42%*	i
Cc1ccc(C)c(OCCC(=O)OC(C)C(=O)Nc2c(C)n(C)n(-c3ccccc3)c2=O)c1 (stereo not drawn)	nt	i	nt	nt
CN(CC(=O)Nc1cccc(F)c1)C(=O)c1cccc(S(=O)(=O)N2CC3(C)CC2CC(C)(C)C3)c1 (stereo not drawn)	9.2*	i	i	i	CHO-K1 ctr=92*;KCNQ1 pot spec=16*;KCNQ2 pot confirm=1.7*;Kir21 spec=-27;KCNQ2 W236L MoA=i
COc1ccc(C[C@H]2CN3C(=NC[C@H]3Cc3ccccc3)N2CCNC(=O)c2ccc(C)c(Br)c2)cc1	nt	i	28%*	i
O=C(/C=C/c1cn(CC(O)CN2CCCCC2)c2ccccc12)c1cccs1 (stereo not drawn)	nt	i	nt	nt
CCc1nc(SCC(=O)N2CCCCCC2)c2c(=O)n(C)c(=O)n(C)c2n1	5.5*	i	i	i	CHO-K1 ctr=-16;KCNQ1 pot spec=5.9*;KCNQ2 pot confirm=35*;Kir21 spec=-49;KCNQ2 W236L MoA=i
CCCCCC(=O)Nc1ccc(C(=O)CN2C(=O)NC3(CCCCCC3)C2=O)cc1	nt	i	nt	nt
Cc1ccc(O)c(NC(=O)c2cc(-c3cccs3)on2)c1	nt	i	nt	nt
CC(CCN1CCN=C1Nc1ccccc1)c1ccccc1 (stereo not drawn)	0.52	i	nt	nt
NC1=C(O)C(=O)C(c2ccccc2)O1 (stereo not drawn)	nt	i	nt	nt
c1ccc(Cn2nnnc2CN2CCN(c3ncccn3)CC2)cc1	0.01	i	nt	nt
Oc1c(Cl)cc(Cl)cc1C=Nc1ccc2c(c1)OCCO2	8.5*	i	i	i	CHO-K1 ctr=92*;KCNQ1 pot spec=-1;KCNQ2 pot confirm=-1;Kir21 spec=-22;KCNQ2 W236L MoA=i
CC[n+]1c(/C=C/Nc2ccccc2)sc2ccccc21	0.92	i	nt	nt
COc1cc(OC)cc(C(=O)N[C@H](C(=O)NCc2ccc(F)cc2)C(C)C)c1	nt	i	nt	nt
C=CCOC(=O)C1=C(C)N=C2SCCC(=O)N2C1c1ccc(OC(=O)c2ccco2)cc1 (stereo not drawn)	nt	i	nt	nt
Cc1ccccc1NC1=C/C(=N\S(=O)(=O)c2ccc(C(=O)O)cc2)c2ccccc2C1=O	7.2*	i	i	i	CHO-K1 ctr=-10;KCNQ1 pot spec=-14;KCNQ2 pot confirm=8.9*;Kir21 spec=-6;KCNQ2 W236L MoA=16%*
Cc1ccccc1CN1CCN(CC(=O)NCc2ccccc2)CC1	0.21	i	nt	nt
CSc1nc2cc(C)nn2c(-c2ccccc2)c1C#N	0.28	i	nt	nt
CCNC(=O)NC(=O)C(C)OC(=O)c1cccn1C (stereo not drawn)	0.99	i	nt	nt
N#Cc1ccc(-c2nc3cc(Cl)ccc3c(=O)n2O)cc1	4.7	i	nt	nt
O=C(Nc1cccnc1)Nc1cccc(F)c1	6.7*	i	i	i	CHO-K1 ctr=2.5*;KCNQ1 pot spec=7.3*;KCNQ2 pot confirm=16*;Kir21 spec=-21;KCNQ2 W236L MoA=18%*
CCCCc1nc(SCC(=O)N2CCCCC2)c2c(=O)n(C)c(=O)n(C)c2n1	26*	i	i	i	CHO-K1 ctr=-16;KCNQ1 pot spec=-25;KCNQ2 pot confirm=100*;Kir21 spec=-43;KCNQ2 W236L MoA=i
SMILES	KCNQ2 enhance	KCNQ2 inh	Kir21 conf inh	HEK293 ctr	others
O=C(CCl)Nc1ccccc1C(=O)Nc1ccc2c(c1)OCO2	0.75	i	nt	nt
COc1cc(O)c(CCC(=O)c2ccc(OC)c(OC)c2)c(OC)c1	2.1	i	nt	nt
CC(Oc1ccccc1)C(=O)N1CCN=C1SCc1ccc(F)cc1 (stereo not drawn)	nt	i	nt	nt
O=C(c1ccccc1)N1CCC(CC2CC(c3cccc(Br)c3)=NO2)(C(=O)NCC2CCCCC2)CC1 (stereo not drawn)	nt	i	nt	nt
CCN(CC(=O)Nc1ccc(NC(C)=O)cc1)C(=O)/C=C/c1ccc(S(=O)(=O)N2CCCCCC2)cc1	nt	i	nt	nt
CC1CCC(C(C)C)C(OC(=O)COC(=O)c2ccc(=O)[nH]c2)C1 (stereo not drawn)	2.4	i	nt	nt
Cc1nc(N2CCN(C(=O)c3ccco3)CC2)c2c3c(sc2n1)CCC3	1.2	i	nt	nt
Nc1nc(Nc2ccc(Cl)cc2)nc2ccccc12	nt	i	i	174%*
Cc1nc(SCC(=O)c2cccs2)c2oc3ccccc3c2n1	6*	i	i	i	CHO-K1 ctr=-16;KCNQ1 pot spec=-4;KCNQ2 pot confirm=-7;Kir21 spec=-38;KCNQ2 W236L MoA=i
Cc1ccccc1OCCNc1cc(N2CCNCC2)ccc1[N+](=O)[O-]	nt	i	36%*	i
CCOc1ccc(C(=O)N2CCCC2)cc1	0.53	i	nt	nt
CC(NC(=O)C1CCCCC1)c1ccc2c(c1)OCCO2 (stereo not drawn)	5.7*	i	i	i	CHO-K1 ctr=6.0*;KCNQ1 pot spec=39*;KCNQ2 pot confirm=8.5*;Kir21 spec=-17;KCNQ2 W236L MoA=i
CCC(=O)N(CCC(c1ccco1)C(C)C)Cc1ccccc1 (stereo not drawn)	nt	i	50%*	68%*
COC(=O)CC1COc2ccccc2N1C(=O)c1ccc(Br)cc1 (stereo not drawn)	nt	i	nt	nt
COc1ccc(CN(C(=O)CSc2nnc(-c3ccc(F)cc3)o2)c2ccc(F)cc2)cc1	nt	i	nt	nt
Clc1cccc(CN2CCC(Cc3ccccc3)CC2)c1	nt	i	71%*	i
CCOc1nc2cnccc2n(CC(=O)Nc2ccccc2C(=O)OC)c1=O	nt	i	nt	nt
Cc1cc(OCC(O)CN2CCc3ccccc3C2)cc(C(C)C)c1 (stereo not drawn)	nt	i	53%*	i
CCn1c(C(=O)N2CCCC(C(=O)O)C2)cc2sccc21 (stereo not drawn)	0.84	i	nt	nt
NNC(=O)c1cc(-c2ccc(N)cc2)nc2ccc(Br)cc12	nt	i	nt	nt
CN1CCc2c(sc(NC(=O)c3ccc4ccccc4c3)c2C(N)=O)C1	nt	i	nt	nt
CCOC(=O)C1CCN(c2nc3ccccc3n2CC(=O)c2ccccc2)CC1	nt	i	nt	nt
N/C(=N\NC(=O)c1ccccc1Cl)c1cc2ccccc2oc1=O	1.3	i	nt	nt
O=C(COC(=O)COc1ccc2ccccc2c1)NCC(F)(F)F	1.1	i	nt	nt
CCOC(=O)C1CCCN(C(=O)Cn2nc(C)n3c(cc4c(OC)cccc43)c2=O)C1 (stereo not drawn)	0.99	i	nt	nt
CC(C)CN(C(=O)C(C)N1C(=O)c2ccccc2C1=O)c1c(N)n(Cc2ccccc2)c(=O)[nH]c1=O (stereo not drawn)	0.1	i	nt	nt
CCOc1ccc(N2CC(C(=O)Nc3ccncc3)CC2=O)cc1 (stereo not drawn)	nt	i	nt	nt
